Assay results published in PubChem BioAssay AID463173 (ICCB-Longwood Screening Facility, Harvard Medical School, 2010).
Among all 52,000 compounds or so, about 4,300 (8.3%) were called active. The full list was thinned out, with actives kept by preference. Unmarked numbers belong to inactive results. Cut-off read from the data, not from the text of the source: active = survival mostly below about 52% (no sharp cut-off); inactive = mostly above about 56%.

Tested on: DeltatarO mutant
Experiment: growth inhibition of S. aureus wild type versus tarO mutant, primary screen, teichoic acid synthesis inhibitors, RN4220, OD600 (AID 463173)
Details: OD600, 18 h, active compounds read low, screened at 18.75 µg/mL (by protocol)

Row | SMILES | survival
1 | Cc1ccc(NC(=O)Nc2cc3c(cc2N2CCCCC2)n(C)c(=O)n3C)cc1Cl | 99%
2 | Cc1ccc(OCc2nc(-c3ccc(C(=O)N4CCN(c5cc(Cl)ccc5C)CC4)cc3)oc2C)cc1 | 76%
3 | O=C(NCCc1ccc(Cl)cc1)C(=O)NCC(c1ccco1)S(=O)(=O)c1ccc(Cl)cc1 (centres undefined) | 94%
4 | Cc1ccc(S(=O)(=O)CC(=O)Nc2sc3c(c2C#N)CCCC3)cc1 | 119%
5 | COc1ccc2cc(CNc3ccc(C)cc3)c(=O)n(CC(=O)Nc3ccc(C)cc3Cl)c2c1 | 102%
6 | Cc1ccc(-c2cc3c(n2-c2ccccc2F)CC(C)(C)CC3=O)cc1 | 101%
7 | CCC(Cc1ccccc1)NC(=O)c1csc2c1CCCCC2 (centres undefined) | 125%
8 | Cc1ccccc1C(=O)Nc1ccc(OCc2cc(=O)n3cccc(C)c3n2)cc1 | 88%
9 | CCN(CC)C(=O)CSc1nc(-c2ccccc2)cc(-c2ccc(OC)cc2)c1C#N | 45% (active)
10 | Cc1cccc(NC(=O)C(Cc2ccccc2)n2cccc2)c1C (centres undefined) | 75%
11 | Cc1ccc(CNC(=O)c2c[nH]n3c(=O)c(Cc4ccc(Cl)cc4)c(C)nc23)cc1 | -12% (active)
12 | COCCCN1C(=O)c2[nH]nc(-c3cc(C)ccc3O)c2C1c1ccc(F)cc1 (centres undefined) | 66%
13 | Cc1sc2ncn(CC(=O)Nc3ccc(C(C)C)cc3)c(=O)c2c1S(=O)(=O)N1CCN(c2ncccn2)CC1 | 59%
14 | COc1nnc(-c2ccc(N3CCCCC3)c(NC(=O)c3ccc(Cl)cc3)c2)c2ccccc12 | 107%
15 | Cc1nc(SCc2cccc(Cl)c2)nc2c1CCCC2 | -2% (active)
16 | Cc1ccc(-n2ncc3c(NCCCn4ccnc4)ncnc32)cc1C | 84%
17 | CCN(CCCNC(=O)c1cc2c(=O)n(C)c3ccccc3c2s1)c1ccccc1 | 57%
18 | COc1ccc(CN(C(=O)c2ccc(OCC(C)C)cc2)C2CCS(=O)(=O)C2)cc1 (centres undefined) | 93%
19 | Cc1ccc(CN2C(=O)C3(SCC(=O)N3c3ccc(C)c(C)c3)c3ccccc32)cc1 (centres undefined) | 99%
20 | Cc1ccc(S(=O)Cc2ccc(C(=O)NC3CCCCCC3)o2)cc1 (centres undefined) | 121%
21 | CCc1ccc(Cn2c(CNS(=O)(=O)c3ccc(C)c(C)c3)nc3cccnc32)cc1 | 81%
22 | Cc1ccc(-n2c3nc(=O)[nH]c(=O)c-3cc3c(C)nn(-c4ccccc4)c32)cc1Cl | 85%

Row | SMILES | survival
23 | Cc1ccccc1C(=O)Nc1nc(-c2ccc(Br)cc2)ns1 | 49%
24 | Cc1ccc2c(c1)-c1onc(C(=O)N3CCN(c4cc(Cl)ccc4C)CC3)c1CO2 | 57% (active)
25 | COC(=O)c1ccc(NC(=O)C(=O)NCC(c2cccnc2)N2CCc3ccccc32)cc1 (centres undefined) | 34% (active)
26 | COc1cccc(CNC(=O)C2CCCN(S(=O)(=O)N(C)c3ccc(F)cc3)C2)c1OC (centres undefined) | 87%
27 | CC(C)(C)OC(=O)N1CCC(c2c(C(=O)Nc3ccc4c(c3)OCCO4)cnn2-c2ccc(Cl)cc2)CC1 | 87%
28 | CCOC(=O)c1ccccc1NC(=O)Nc1cc2c(cc1N1CCCCC1)n(C)c(=O)n2C | 76%
29 | COc1ccc(OC)c(CNc2ncc(-c3ccc(Cl)cc3)n2C)c1 | 25% (active)
30 | Cc1ccccc1Cn1c2ccccc2c2cnn(CC(=O)NC3CCCCCC3)c(=O)c21 | 87%
31 | COc1ccc(C(c2c(C)n(C)n(-c3ccccc3)c2=O)c2c(C)n(C)n(-c3ccccc3)c2=O)cc1O | 84%
32 | O=C(Nc1ccc(O)cc1)c1cccc(S(=O)(=O)N2CCOCC2)c1 | 77%
33 | CNC(=O)c1c(-c2ccccc2)oc2ccc(OC)cc12 | 90%
34 | O=C(NCc1ccco1)C(c1ccccc1)N(CCc1ccccc1)C(=O)Cn1nnc2ccccc21 (centres undefined) | 99%
35 | COc1cccc(NC(=O)c2cc(CN3CCOCC3)on2)c1 | 88%
36 | CCN1CCN(c2oc(-c3ccc(COc4ccc(OC)cc4)o3)nc2C#N)CC1 | 49% (active)
37 | O=C(CN1C(=O)C2(SCC(=O)N2c2ccccc2)c2ccccc21)NCCc1ccccc1 (centres undefined) | 116%
38 | Cc1oc(-c2cccc(Cl)c2)nc1Cn1c(SCc2ccc(F)cc2)nc2cccnc21 | 85%
39 | COc1cccc(-c2nc(SCC(=O)Nc3ccc4c(c3)OCO4)c(-c3ccccc3)[nH]2)c1 | 31% (active)
40 | COc1ccc(OC)c(NC(=O)CCn2cccn2)c1 | 47% (active)
41 | Cc1ccc2nc(-c3ccc(C)c(NC(=O)Cc4ccccc4)c3)oc2c1 | 77%
42 | CC1=C(c2ccc(C)cc2)S(=O)(=O)N(Cc2ccc(C(=O)NCc3ccccc3)cc2)C1=O | 81%
43 | O=C(CSc1ccc2ccccc2n1)Nc1nsc(-c2ccc(Cl)cc2)n1 | 57%
44 | Cc1ccc2nc(N(Cc3cccnc3)C(=O)C3COc4ccccc4O3)sc2c1 (centres undefined) | 94%
